Several values for one entry are separate records, joined by “and”; a condition that tells them apart may be missing. Equal entries are not always repeated. This is part of a sample that, as a whole, favours compounds with a hit. Of some 83,000 tested, about 20% had one in any assay.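 Compound tested at a single concentration for 48 hours in 96-well plates; a percent growth value below 10 was scored as active.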 Activity calls are given as the source filed them.
Tests used:
Test in all cases: NCI-60 one-dose screen, 48 h (100 = growth as untreated, 0 = no growth, -100 = all killed)
T-47D breast = details: 10 µM unless noted
BT-549 breast = details: 10 µM unless noted
MDA-MB-435 melanoma = details: 10 µM unless noted
SW-620 colon = details: 10 µM unless noted
MCF7 breast = tested on: MCF7 breast
HCT-116 colon = details: 10 µM unless noted
HCC-2998 colon = details: 10 µM unless noted
KM12 colon = details: 10 µM unless noted

SMILES | growth (T-47D breast) | growth (BT-549 breast) | growth (MDA-MB-435 melanoma) | growth (SW-620 colon) | growth (MCF7 breast; 10 µM unless noted) | growth (HCT-116 colon) | growth (HCC-2998 colon) | growth (KM12 colon) | growth (MCF7 breast; 10 µM) | growth (MCF7 breast; 100 µM)
O=[N+]([O-])c1ccc(NC(c2ccccc2)c2ccc3cccnc3c2O)cc1 (configuration not stated) | 37.2% (inactive) | 39% (inactive) | 32.8% (inactive) | 23.9% (inactive) | 17.3% (inactive) | 28% (inactive) | 29.8% (inactive) |  |  | 
COc1ccc2nccc(Cl)c2c1 | 122% (inactive) | 98.4% (inactive) | 108% (inactive) | 101% (inactive) | 98.5% (inactive) | 103% (inactive) | 115% (inactive) |  |  | 
O=c1[nH]c(=O)n(C2OC(CO)C(O)C2O)cc1I (configuration not stated) | 105% (inactive) and 100% (inactive) | 143% (inactive) and 108% (inactive) | 106% (inactive) and 95% (inactive) | 101% (inactive) | 89% (inactive) and 107% (inactive) | 109% (inactive) and 95.8% (inactive) | 109% (inactive) and 95.8% (inactive) |  |  | 
CC(C)(C)C1=CC(=O)C(C(C)(C)C)=CC1=O | 79.2% (inactive) and 112% (inactive) | 91.7% (inactive) and 110% (inactive) | 97.8% (inactive) and 110% (inactive) | 106% (inactive) and 104% (inactive) | 86.5% (inactive) and 97.2% (inactive) | 88.5% (inactive) and 105% (inactive) | 94.4% (inactive) and 101% (inactive) |  |  | 
Cc1cnc(N)s1 | 90.2% (inactive) | 100% (inactive) | 104% (inactive) | 103% (inactive) | 95.4% (inactive) | 95.8% (inactive) | 92% (inactive) |  |  | 
Cc1c(Cl)cc(Cl)c(N)c1Cl | 104% (inactive) | 112% (inactive) | 104% (inactive) | 101% (inactive) | 98.6% (inactive) | 103% (inactive) | 113% (inactive) |  |  | 
CCOC(=O)c1ccncc1 | 95% (inactive) | 109% (inactive) | 107% (inactive) | 104% (inactive) | 97.9% (inactive) | 107% (inactive) | 105% (inactive) |  |  | 
CC(C)(C)OC(=O)NCCc1ccc(N)cc1 | 94.8% (inactive) | 98.1% (inactive) | 101% (inactive) | 97.6% (inactive) | 99.2% (inactive) | 112% (inactive) | 107% (inactive) | 107% (inactive) |  | 
COc1cc2oc3cc(=O)cc4oc(-c5ccccc5)cc(c2c2c1CCC(c1ccccc1)O2)c43 (configuration not stated) | 55.8% (inactive) | 78.8% (inactive) | 69.2% (inactive) | 100% (inactive) |  | 59.7% (inactive) | 60.7% (inactive) | 74.3% (inactive) | 30% (inactive) | 19.2% (inactive) and 3.41% (active)
O=C(NC(CSSCC(NC(=O)OCc1ccccc1)C(=O)O)C(=O)O)OCc1ccccc1 (configuration not stated) | 79.1% (inactive) and 82.4% (inactive) | 109% (inactive) and 81.3% (inactive) | 96% (inactive) and 100% (inactive) | 94.3% (inactive) and 106% (inactive) | 94.3% (inactive) and 93.2% (inactive) | 98.4% (inactive) and 74.7% (inactive) | 110% (inactive) and 96.2% (inactive) |  |  | 
OCc1ccccc1F | 95.9% (inactive) | 82.4% (inactive) | 97.6% (inactive) | 58% (inactive) | 72.2% (inactive) | 58.2% (inactive) | 93.2% (inactive) |  |  | 
C/C=C/C(=O)OCCCCCCCCCCCC | 90.8% (inactive) | 97% (inactive) | 115% (inactive) | 111% (inactive) | 102% (inactive) | 88.5% (inactive) | 130% (inactive) | 105% (inactive) |  | 
CCNCc1ccccc1 | 98.3% (inactive) | 124% (inactive) | 110% (inactive) | 108% (inactive) | 98.7% (inactive) | 97.6% (inactive) | 99.8% (inactive) |  |  | 
Nc1nc(-c2ccccn2)cc(-c2cc(-c3ccccn3)nc(N)n2)n1 | 109% (inactive) | 117% (inactive) | 119% (inactive) | 133% (inactive) | 92.2% (inactive) | 111% (inactive) | 104% (inactive) |  |  | 

Reference: PubChem BioAssay (NCI)
